The values below come from PubChem BioAssay (NCI).

Assay [1] is described as follows: NCI Yeast Anticancer Drug Screen. Data for the rad50 strain (AID 155).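 Note: 0% = growth of vehicle-only cultures of the same strain.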 Particulars: S. cerevisiae rad50 strain growth inhibition; at 50.0 µM; stronger effect = higher value. Put shortly:
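Vehicle-treated cultures provide the reference for the growth inhibition reported for compound-exposed, repair-deficient yeast.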

The nature of assay [2]: NCI Yeast Anticancer Drug Screen. Data for the mec2-1 strain (AID 157). Particulars: S. cerevisiae mec2-1 strain, at 50.0 µM, stronger effect = higher value. Put shortly:
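Using mec2-1 yeast: add compound, measure growth, express inhibition versus vehicle-treated cultures.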

Assay [3] is described as follows: NCI Yeast Anticancer Drug Screen. Data for the sgs1 mgt1 strain (AID 161).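 Note: 0% = growth of cultures given vehicle only.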 Particulars: S. cerevisiae sgs1 mgt1 strain, at 50.0 µM, stronger effect = higher value. Put shortly: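 This yeast growth screen uses a strain with defined DNA-repair lesions; compound-treated growth is compared with vehicle-treated growth.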
A short description of assay [4]: NCI Yeast Anticancer Drug Screen. Data for the cln2 rad14 strain (AID 165).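 Note: 0% = growth equal to vehicle treated cultures.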 Particulars: S. cerevisiae cln2 rad14 strain, at 50.0 µM, stronger effect = higher value. Put shortly: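 Yeast strain cln2 rad14, bearing defects in cell cycle control and DNA repair, serves as the test system; values reflect growth inhibition compared with vehicle.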
The nature of assay [5]: NCI Yeast Anticancer Drug Screen. Data for the bub3 strain (AID 167). Particulars: S. cerevisiae bub3 mutant strain, at 50.0 µM, stronger effect = higher value. Put shortly: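 Mutant yeast screening strain plus compound; vehicle-treated cultures serve as the 0% inhibition reference.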
A short description of assay [6]: NCI Yeast Anticancer Drug Screen. Data for the mlh1 rad18 strain (AID 175). Particulars: S. cerevisiae mlh1 rad18 strain growth inhibition; at 50.0 µM; stronger effect = higher value. Put shortly: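 Steps: expose repair-defective yeast to compound; measure growth; express inhibition against vehicle-treated controls.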

Molecules are shown by their SMILES. Compounds without any hit were thinned out: in the full panel of roughly 79,000, 15% have a hit. A number with no mark means an inactive call. The source made the active and inactive calls. Cut-off read from the data, not from the text of the source: active = growth inhibition above about 70%; inactive = the rest.

Consider `C=C1C(=O)O[C@H]2C[C@@H]1C(=O)C/C(C)=C/CC/C(C)=C/CC[C@@]2(C)OCSC`, for which the growth inhibition in assay [1] is 18.9%; in assay [2], -5%; in assay [3], 39%; in assay [4], 26.9%; in assay [5], 9.85%; in assay [6], 13.7%.

For the molecule `NCc1ccccc1`, the growth inhibition in assay [1] is -2.5%; in assay [2], 7.75%; in assay [3], -2.2%; in assay [4], -41.4%; in assay [5] it was -18.9%; in assay [6], -3.85%.

Consider `O=C(Cl)c1c(F)c(F)c(F)c(F)c1F`, for which the growth inhibition in assay [1] was -29.6%; in assay [2], -26.1%; in assay [3], -7.4%; in assay [4], 19.4%; in assay [5], 1.25%; in assay [6], -18.9%.

In the case of `C[N+](C)(C)CC(=O)N/N=C(\C(=O)Nc1ccc(Cl)cc1)C1C(=O)N(c2ccccc2)N=C1N` (stereo unspecified), the growth inhibition in assay [1] is -15.4%; in assay [2], 1.25%; in assay [3] it was -14.8%; in assay [4] it was -13.8%; in assay [5], -6.95%; in assay [6], 17.6%.

With `O=C1CSC(c2cccc(F)c2)N1CCN1C(=O)CSC1c1cccc(F)c1` (stereo unspecified), the growth inhibition in assay [1] is 27.7%; in assay [2], 16.7%; in assay [3], 9.65%; in assay [4], 20.6%; in assay [5], 2.4%; in assay [6] it was -7.5%.

With `COc1cc(/C=N/N=C(\N)NO)cc(Cl)c1O`, the growth inhibition is -20.4% in assay [1]; -29.1% in assay [2]; -27.3% in assay [3]; -19.2% in assay [4]; -8% in assay [5]; -36.1% in assay [6].

As for `COC(=O)/C=C(\C)CC(O)/C=C(\C)CCC=C(C)C` (stereo unspecified), the growth inhibition in assay [1] is 21.1%; in assay [2], 49.1%; in assay [3], 75.1% (active); in assay [4], 12.8%; in assay [5], 60.5%; in assay [6], -23.1%.

For `COc1ccc(C(O)c2cc(C(F)(F)F)cc(C(F)(F)F)c2)cc1OC` (stereo unspecified), the growth inhibition in assay [1] was 9.2%; in assay [2], -11.6%; in assay [3], 11.2%; in assay [4], 8.2%; in assay [5] it was 22.9%; in assay [6] it was 14.3%.

For the molecule `O=C(O)CCCCC1CCCC1`, the growth inhibition is 43.4% in assay [1]; 8.3% in assay [2]; 12.2% in assay [3]; 5.25% in assay [4]; 18.5% in assay [5]; 56.4% in assay [6].

For the molecule `O=C1c2ccccc2C(=O)N1CC(O)CCl` (stereo unspecified), the growth inhibition in assay [1] is -21.3%; in assay [2], -30.4%; in assay [3] it was -0.45%; in assay [4], 12%; in assay [5], -14.5%; in assay [6], -26.5%.

On to `CC1OC(Cc2ccccc2)OC1C` (stereo unspecified), for which the growth inhibition was 12.4% in assay [1]; 13.8% in assay [2]; 16.7% in assay [3]; 0.4% in assay [4]; 12.6% in assay [5]; 9.9% in assay [6].

As to `Cc1nc(Nc2ccccc2)sc1C(=O)CC(=O)C(=O)NC12CC3CC(CC(C3)C1)C2`, the growth inhibition in assay [1] is 1.3%; in assay [2], 8.95%; in assay [3], 8.8%; in assay [4], -13.1%; in assay [5], 4.4%; in assay [6] it was -0.7%.

For `S=c1nc(NCc2ccccc2)[nH]c2[nH]ncc12`, the growth inhibition in assay [1] is -6.55%; in assay [2], -17.2%; in assay [3], -1.6%; in assay [4], -17.2%; in assay [5], -21%; in assay [6] it was -2.55%.

On to `c1ccc(-c2csc(-c3nc(-c4ccccc4)cs3)n2)cc1`, for which the growth inhibition in assay [1] is -0.55%; in assay [2] it was 50%; in assay [3], 30.6%; in assay [4], -6.85%; in assay [5], 33%; in assay [6], 60.6%.

Consider `CN1CCCCC(C#N)(c2ccccc2)CC1` (stereo unspecified), for which the growth inhibition was -5.25% in assay [1]; 14.1% in assay [2]; 7.85% in assay [3]; -2.2% in assay [4]; 0.8% in assay [5]; 21.4% in assay [6].

For the molecule `CC(C)(C)c1ccc(O)c(C(=O)O)c1`, the growth inhibition in assay [1] was 3.55%; in assay [2], -0.95%; in assay [3], -5.8%; in assay [4], -4%; in assay [5] it was -35.1%; in assay [6], -23.2%.

With `COc1cc(CNc2nc3c(NC(C)=O)cc(C(F)(F)F)cc3nc2-c2ccccc2)cc(OC)c1OC`, the growth inhibition was -16.1% in assay [1]; -15.8% in assay [2]; -32.3% in assay [3]; -4.35% in assay [4]; 10.8% in assay [5]; -10.3% in assay [6].

Regarding `CC(C)(C)C1CCC(O)(CSc2ccccc2)CC1` (stereo unspecified), the growth inhibition in assay [1] was 6.7%; in assay [2] it was 1.45%; in assay [3], -1.75%; in assay [4] it was -1.75%; in assay [5] it was -6.7%; in assay [6] it was -10.6%.

In the case of `N=c1ccc([N+](=O)[O-])cn1O`, the growth inhibition is 13.4% in assay [1]; 11.7% in assay [2]; -2% in assay [3]; -41.5% in assay [4]; -2.8% in assay [5]; 1.95% in assay [6].

Consider `CCOC(=O)Nc1ccc(Cl)cc1Cl`, for which the growth inhibition in assay [1] is -16.3%; in assay [2], -8.2%; in assay [3] it was -4.7%; in assay [4] it was -16.7%; in assay [5], -8.75%; in assay [6] it was 1.15%.

On to `O=C1CS[C@@H]2C(=O)CCCC2C1` (stereo partly specified), for which the growth inhibition in assay [1] was -16%; in assay [2] it was 17.6%; in assay [3] it was -1.8%; in assay [4], -7.25%; in assay [5], -3.4%; in assay [6], -4.4%.
